Data from paper PMC4552634, “A New Set of Chemical Starting Points with Plasmodium falciparum Transmission-Blocking Potential for Antimalarial Drug Discovery” (PLoS ONE, 2015).
Hit rate of the full screen: of about 13,000 compounds, about 3,200 (25%) showed an effect of 50% or more. This is one part of the list.

System: P. falciparum stage V gametocytes
Set-up: BacTiter-Glo ATP luminescence viability of purified stage V gametocytes in 384-well plates, per cent inhibition versus DMSO
Conditions: 48 h, 5 µM; inhibitor

Going from `N=C(N)NN=CC(=O)Nc1cc([N+](=O)[O-])cc([N+](=O)[O-])c1` [TCMDC-137446] to `Cc1cnc(NCC2CCCCC2)nc1N[C@@H](CO)C(=O)Nc1ccccc1` [TCMDC-134859], the “% Inhibition” value falls from 15.96% to -15.9%.

Compared with `CCCCc1cc(NCC)nc(Nc2ccc(OC)cc2)n1` [TCMDC-133991], `CCCc1ccc(S(=O)(=O)NC2CCN(c3ccnc(Nc4ccc(OC)cc4)n3)C2)cc1` (stereo not shown) [TCMDC-133613] is higher in “% Inhibition” value: -52.54% for the first, 30.72% for the second.

First: Nc1nc2c(c(=O)[nH]1)-c1cccc(Br)c1CC2 [TCMDC-137755]
Second: O=c1cc(NCCCNCc2ccc(Cl)c(Cl)c2)[nH]c2ccc(Oc3ccccc3)cc12 [TCMDC-139409]
The “% Inhibition” value of the first is lower: -6.306% for the first, 3.988% for the second.

First: Cc1ccc(CNC(=O)[C@H](CCCN)Nc2nc(NCC3CCCCC3)ncc2C)cc1 [TCMDC-134754]
Second: Cc1ccc(CNC(=O)[C@H](CCCN)Nc2cc(C)nc(NCC3CCCCC3)n2)cc1 [TCMDC-134923]
The “% Inhibition” value of the first is lower: 82.69% for the first, 95.63% for the second.

First: Cc1ccc(CNC(=O)[C@H](CCCN)Nc2cc(C)nc(Nc3ccccc3)n2)cc1 [TCMDC-134744]
Second: Cc1ccc(CNC(=O)[C@H](CC(C)C)Nc2cc(C)nc(Nc3ccccc3)n2)cc1 [TCMDC-134740]
The “% Inhibition” value of the first is higher: 61.85% for the first, 5.216% for the second.

Going from `Cc1cnc(NCC2CCCCC2)nc1N[C@@H](CC(C)C)C(=O)Nc1ccccc1` [TCMDC-134751] to `Cc1ccc(CNC(=O)[C@H](CC(C)C)Nc2cc(C)nc(NCC3CCCCC3)n2)cc1` [TCMDC-134918], the “% Inhibition” value rises from -31.13% to -23.99%.

Going from `Cc1ccc(CNC(=O)[C@H](Cc2ccccc2)Nc2cc(C)nc(Nc3ccccc3)n2)cc1` [TCMDC-134858] to `Cc1ccc(CNC(=O)[C@H](Cc2ccccc2)Nc2cc(C)nc(NCC3CCCCC3)n2)cc1` [TCMDC-134932], the “% Inhibition” value falls from 7.065% to -13.97%.

Compared with `Cc1ccc(CNC(=O)[C@H](CCCN)Nc2nc(Nc3ccccc3)ncc2C)cc1` [TCMDC-134947], `Cc1cnc(Nc2ccccc2)nc1N[C@@H](CCCN)C(=O)Nc1ccccc1` [TCMDC-134915] is higher in “% Inhibition” value: 27.45% for the first, 85.94% for the second.

Going from `Cc1ccc(CNC(=O)[C@H](Cc2ccccc2)Nc2ccnc(NCC3CCCCC3)n2)cc1` [TCMDC-134709] to `COc1ccccc1CNC(=O)c1nn(-c2ccc(Cl)cc2)c(=O)c2ccccc12` [TCMDC-125601], the “% Inhibition” value rises from -30.11% to -3.161%.

For `CCN(CC)CCCC(C)N=C(Nc1ccc(C#N)cc1O)Nc1ccccc1Br` (stereo not shown) [TCMDC-140130], the “% Inhibition” value was 34.96%.
